TROY NFkB inh: TROY signaling inhibition; actives 0.98% (n = 360,000); Q293 LMP1-TROYcd NF-kB luciferase reporter, 4 h; inhibition, % at 10 µM;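 active means compounds whose plate-normalised and pattern-corrected inhibition of the luciferase reporter signal at the single screening dose is 50% or more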
TWEAK-Fn14 inh: blocks TWEAK-Fn14 interaction in a reporter cell assay; TWEAK-stimulated Fn14 reporter cells, luciferase luminescence, 8 h; inhibition, % at 10 µM; actives 2% (n = 360,000); AID 1159606; in the data active means inhibition above about 50%
LGR2 inh: Drosophila LGR2 receptor signaling inhibition. inhibition, % at 9.99 µM. AID 720647. HEK293 LGR2, CRE-luciferase, bursicon-stimulated, 4 h. actives 0.35% (n = 380,000);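 active means drop in luminescence signal, shown as inhibition above about 50% in the replicate tests, limit read from the data, passing the limit was not always enough; inconclusive means probably only some replicates passing the limit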;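 further: agonist challenge used bursicon conditioned medium at about half maximal strength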
HSF1 inh: HSF1 inhibition; activity change, negative = inhibition, % at 7.5 µM (by protocol); NIH3T3-HGL HSE-luciferase, MG132-induced, luminescence 8 h; active compounds read low; actives 0.77% (n = 300,000);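 active means more than half of replicate wells show activity change below -50%, luminescence cut by over half; inconclusive means some wells, but at most half, below -50%; inactive means no replicate well below -50%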;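 further: luciferase reports HSF-1 transcriptional activity via heat shock element; 0% = median of DMSO wells and -100% = zero luminescence signal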
HSF1 activator: increases HSF-1 driven luciferase reporter signal; NIH3T3-HGL HSF-1 luciferase reporter, MG132, 8 h; 100% = twice DMSO control signal; activation, % at 9 µM; actives 1.7% (n = 300,000); AID 504408;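 active means mean replicate activation of at least 50% with a set share of replicates each reaching 50%; inconclusive means only one of those two conditions met; inactive means mean below 50% and too few replicates reaching it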;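 further: 0% = median of the neutral control wells and 100% = twice that signal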
EBV LMP1 NFkB: Epstein-Barr LMP1 NF-kappaB reporter inhibition. LMP1-induced NF-kappaB luciferase reporter cells, luminescence. inhibition, % at 12.5 µM. actives 0.69% (n = 350,000). AID 504558; in the data active means inhibition above about 41%; inconclusive means no clear call, values can overlap the other calls;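 further: 0% = neutral control wells and 100% = reference inhibitor control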
* marks the source's active call; other numbers are inactive results; ? = inconclusive; / = no result shown. Compounds with a hit are over-represented: about 3.6% of the library has one in this group of screens.

SMILES	TROY NFkB inh	TWEAK-Fn14 inh	LGR2 inh	HSF1 inh	HSF1 activator	EBV LMP1 NFkB
C[C@@H]1CCCCO[C@H](CN(C)C(=O)Cc2ccccc2)[C@H](C)CN([C@@H](C)CO)C(=O)c2cc(NC(=O)Nc3cccc4ccccc34)ccc2O1	/	/	-0.6	/	/	/
COc1ccc(C2=NN(S(C)(=O)=O)C(c3ccc4nccnc4c3)C2)cc1 (stereo unspecified)	-37.8	-19.0	-44.4	39.5	92.5*	0.3
CC(C)[C@H](NS(=O)(=O)c1ccccc1)C(=O)OCC(=O)N1N=C(c2ccc(Cl)cc2)CC1c1ccco1 (stereo partly specified)	39.5	55.6*	-5.8	8.9	42.0	11.2
CC(=O)c1c(NCCc2ccccc2)nc(=S)n(-c2ccccc2)c1C	-4.0	-21.1	71.5*	3.3	4.3	2.3
CC(C)NS(=O)(=O)c1ccc(OCC(=O)N2CCCC2)c(Cl)c1	-8.0	4.7	7.4	-53.5*	-62.4	3.3
Cc1ccc(C)c(NC(=O)c2nnn(Cc3ccccc3)c2N)c1	-4.8	-3.9	/	-2.5	4.8	6.8
O=C(Nc1ncc([N+](=O)[O-])s1)c1ccc2c(c1)OCO2	83.6*	102.5*	91.1*	-31.5	-25.8	55.1*
C[C@@H]1CN([C@H](C)CO)C(=O)c2cccc(N(C)C)c2O[C@H]1CN(C)S(C)(=O)=O	/	/	-5.1	/	/	/
O=C(NCCc1ccccc1)c1coc(=O)c(Br)c1	6.8	78.3*	-39.0	24.4	35.3	/
CCOC(=O)c1c(NC(=O)c2ccccc2)sc2c(O)c(CN(CC)CC)ccc12	7.9	1.1	/	-73.4*	-75.1	-0.1
Cc1ccc(Nc2nc(Cl)nc(N(C)C#N)n2)cc1	8.7	89.5*	1.4	8.6	-0.5	-6.0
CNC(=S)N(CCc1c(C)[nH]c2ccc(F)cc12)Cc1cccnc1	-24.1	-32.7	3.8	-85.8*	-89.3	3.0
O=C(Nc1c(C(=O)c2ccccc2)oc2ccccc12)c1cc(-c2ccccc2O)n[nH]1	9.5	4.7	-14.6	25.2	65.7*	6.8
CC1CCc2c(sc3nc(SCC(=O)O)n(-c4ccccc4)c(=O)c23)C1 (stereo unspecified)	-26.8	88.7*	16.1	-2.1	17.1	-5.5
COc1ccc(-c2coc3c(C(=O)Nc4cccnc4)cccc23)c(C)c1	22.2	66.0*	18.4	/	/	/
Cc1ccc(NC(=O)C2CCCN2S(=O)(=O)c2ccc3c(c2)n(C)c(=O)c(=O)n3C)cc1C (stereo unspecified)	-4.3	-29.3	29.3	-52.6*	-65.1	9.0
CCc1nnc(NC(=O)CSc2nnc(-c3ccc(S(=O)(=O)N4CCCC4)cc3)n2CC)s1	6.4	10.1	3.7	-2.0	4.4	-3.6
C[C@H]1CN([C@@H](C)CO)C(=O)c2cccc(NC(=O)Nc3ccc(C(F)(F)F)cc3)c2O[C@H]1CN(C)C(=O)Nc1ccc2c(c1)OCO2	/	/	2.8	/	/	/
CC(C)OC(=O)c1ccc(NCc2cc(O)ccc2O)cc1	16.3	101.1*	/	/	/	-6.1
O=C(CCSc1nc(-c2ccco2)cc(C(F)(F)F)n1)NCC1CCCO1 (stereo unspecified)	/	-3.2	/	-5.4	-8.9	2.2
COC(=O)C1=C(C)N(Cc2ccc(OC)cc2)C(=O)C1	-3.5	-3.2	5.2	2.0	-1.1	-2.8
CC(=O)NNc1ncnc2ccccc12	-20.4	-17.9	23.5	/	/	-4.7
O=C(O)CC1=C(Nc2ccccc2)C(=O)N(c2ccccc2)C1c1ccc(Br)cc1 (stereo unspecified)	-60.4	-12.6	-29.1	38.4	56.8*	-7.1
CCN(CC)CCNc1ncnc2c1[nH]c1ccc(OC)cc12	/	/	/	-3.8	11.2	/
CSc1nnc(-c2ccccc2)o1	-10.3	-11.1	-2.4	-2.1	15.3	-164.7
SMILES	TROY NFkB inh	TWEAK-Fn14 inh	LGR2 inh	HSF1 inh	HSF1 activator	EBV LMP1 NFkB
Cc1noc(C)c1NC(=O)N(C)C[C@@H]1Oc2c(NS(=O)(=O)c3cccs3)cccc2C(=O)N([C@@H](C)CO)C[C@@H]1C	/	/	-0.3	/	/	/
C[C@@H]1CCCCO[C@H](CN(C)C(=O)c2ccccc2)[C@@H](C)CN([C@@H](C)CO)C(=O)c2cc(NS(=O)(=O)c3cccs3)ccc2O1	/	/	10.8	/	/	/
Cc1noc(C)c1NC(=O)N(C)C[C@H]1OCCCC[C@@H](C)Oc2ccc(NS(=O)(=O)c3ccc(Cl)cc3)cc2C(=O)N([C@@H](C)CO)C[C@@H]1C	/	/	-0.6	/	/	/
O=C(Nc1ccccc1)N[C@@H]1CC[C@@H](CCNC(=O)c2ccccc2F)O[C@H]1CO	/	/	16.3	/	/	/
CC(C)(C)c1ccc(-c2cc(-c3ccccc3O)[nH]n2)cc1	83.3*	85.1*	13.5	-71.5*	-75.5	-51.8
CC(NC(=O)Cn1nc(C(=O)O)c2ccccc2c1=O)c1ccccc1 (stereo unspecified)	10.3	-4.6	/	25.3	52.4*	-4.8
Cc1ccc(NS(=O)(=O)c2ccc(Cl)c(NC(=S)NC(=O)C3CCCCC3)c2)cc1Cl	36.5	65.2*	2.6	11.1	11.4	-7.1
O=C(N/N=C/c1cccnc1)c1ccc2c(c1)OCCO2	-48.6	27.7	-50.4	-63.3*	-72.6	8.7
Cc1ccc(C(C)C)c(OCc2ccc(C(=O)N/N=C/c3ccc(O)c(O)c3)cc2)c1	-12.5	62.0*	-70.2	-22.3	-28.7	-40.1
CCOC(=O)c1sc2nc(C)nc(Nc3ccccc3)c2c1C	-7.7	-12.0	-30.6	-6.0	0.7	5.7
Cc1ccc(S(=O)(=O)Nc2ccc3c(c2)C(=O)N([C@H](C)CO)C[C@@H](C)[C@@H](CN(C)S(=O)(=O)c2c(C)noc2C)O3)cc1	/	/	11.2	/	/	/
O=Cc1ccc(-c2cccc(C(=O)O)c2)o1	-44.9	-19.5	/	6.9	-16.7	-11.7
CNC[C@H]1Oc2cc(C#Cc3ccncc3)ccc2S(=O)(=O)N([C@H](C)CO)C[C@@H]1C	/	/	-5.8	/	/	/
Cc1cc(C)nc(S/C=C/C(=O)c2ccccc2F)n1	70.2*	93.2*	/	150.5	188.8*	-42.9
COC(=O)C1=C(C)N(Cc2cccc(C(F)(F)F)c2)C(=NCc2ccc(C(F)(F)F)cc2)NC1c1ccc(Cl)cc1 (stereo unspecified)	/	/	55.1*	/	/	/
Cc1ccccc1Nc1nc(Nc2ccccc2C)nc(SC2=NCCS2)n1	18.3	71.3*	2.2	-12.2	-30.1	19.8
CCc1ccc2c(c1)NC(=O)C2(C)Cc1cccc(F)c1 (stereo unspecified)	7.8	5.6	-10.5	/	/	/
Cc1ccc(OCC(=O)c2c(O)c3ccccc3oc2=O)cc1C	61.8*	7.1	/	1.9	0.4	-2.9
C[C@@H]1CN([C@@H](C)CO)C(=O)c2cccc(NS(=O)(=O)c3cn(C)cn3)c2O[C@H]1CN(C)Cc1ccc(C(=O)Nc2ccccc2N)cc1	/	/	2.2	/	/	/
COCCNC(=O)/C(C#N)=C/c1ccc(OCc2ccc(F)cc2)cc1	-15.9	-1.1	-48.8	3.8	14.0	-11.2
O=C1C(F)=CC(COC(c2ccccc2)(c2ccccc2)c2ccccc2)OC1n1cc(F)c(=O)[nH]c1=O (stereo unspecified)	45.7	108.6*	26.6*	/	/	-2.9
COc1ccc(C(=O)Nn2c(SCC(=O)c3ccccc3)nc3ccccc3c2=O)cc1	79.6*	91.8*	/	-59.5*	-60.4	17.2
Cc1cccc(-c2ccc([C@@H]3[C@@H](CO)N4C(=O)CN(C(=O)Cc5ccccn5)C[C@@H]34)cc2)c1	/	/	9.6	/	/	/
O=C(CSc1ccc(F)cc1)N1CCN(S(=O)(=O)c2ccccc2)CC1	-8.7	1.8	-28.0	-3.1	2.5	-3.2
